Unmarked numbers belong to inactive results. Inconclusive results are not listed. Where a call stands in place of a potency, no number is given. The source made the active and inactive calls. Unless noted, calls follow the shape of the dose curve; as a rule, active = well fitted curve in the direction sought with a large enough effect in the repeat runs; inconclusive = weak or mixed curves; inactive = flat fitted curve, though single readings scatter.
Experiments:
[1] = qHTS assay to test for compound auto fluorescence at 535 nm (green) in HEK293 cells (AID 720680)
[2] = qHTS assay to test for compound auto fluorescence at 460 nm (blue) in HEK293 cell free culture (AID 720681); also: potency is read from the fitted curve at half-maximal effect
Outline: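 Compounds were added to cell-free DMEM with 10% FBS and fluorescence read directly. The blue channel used 405 nm excitation and 460 nm emission, with triamterene as the reference fluorophore.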

[3] = qHTS assay to test for compound auto fluorescence at 535 nm (green) in HEK293 cell free culture (AID 720682)
Outline: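 Steps: dispense DMEM/10% FBS into empty wells; pin in compound or DMSO; measure fluorescence at 485/535 nm. Values are fluorescein equivalents.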

[4] = qHTS assay to test for compound auto fluorescence at 590 nm (red) in HEK293 cell free culture (AID 720683)
Outline: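 Cell-free wells of DMEM with 10% FBS received compound, and intrinsic fluorescence was read at excitation/emission 540/590 nm. Values expressed as equivalence to Rose Bengal sodium.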

[5] = qHTS assay to test for compound auto fluorescence at 590 nm (red) in HepG2 cell free culture (AID 720684)
Outline: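 Rose Bengal sodium served as the reference for red signal. Test compounds were dispensed into serum-containing MEM (10% FBS) without cells, and plates were read at 540/590 nm.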

[6] = qHTS assay to test for compound auto fluorescence at 460 nm (blue) in HepG2 cell free culture (AID 720685); also: potency is read from the fitted curve at half-maximal effect
Outline: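 Cell-free plates of MEM plus 10% FBS received 23 nL compound or DMSO vehicle; blue-channel (405/460 nm) intensity scored against triamterene as reference fluorophore.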

[7] = qHTS assay to test for compound auto fluorescence at 535 nm (green) in HepG2 cell free culture (AID 720686)
[8] = qHTS assay to test for compound auto fluorescence at 460 nm (blue) in HepG2 cells (AID 720687); also: potency is read from the fitted curve at half-maximal effect
Outline: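 HepG2 cells in MEM with 10% FBS, attached overnight at 37 C, were exposed to compound or DMSO for 1 hr at 37 C, 5% CO2. Blue fluorescence was read at 405/460 nm, with triamterene as reference fluorophore.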

[9] = target: Glucocorticoid receptor (Homo sapiens) (UniProt P04150); assay: qHTS assay to identify small molecule agonists of the glucocorticoid receptor (GR) signaling pathway (AID 720691; active = well fitted activation curve with a large enough effect in the signal ratio in the repeat runs, not every such curve was filed as active; the % refers to the signal ratio)
Glucocorticoid receptor (Homo sapiens), sequence (P04150 whole entry, looked up): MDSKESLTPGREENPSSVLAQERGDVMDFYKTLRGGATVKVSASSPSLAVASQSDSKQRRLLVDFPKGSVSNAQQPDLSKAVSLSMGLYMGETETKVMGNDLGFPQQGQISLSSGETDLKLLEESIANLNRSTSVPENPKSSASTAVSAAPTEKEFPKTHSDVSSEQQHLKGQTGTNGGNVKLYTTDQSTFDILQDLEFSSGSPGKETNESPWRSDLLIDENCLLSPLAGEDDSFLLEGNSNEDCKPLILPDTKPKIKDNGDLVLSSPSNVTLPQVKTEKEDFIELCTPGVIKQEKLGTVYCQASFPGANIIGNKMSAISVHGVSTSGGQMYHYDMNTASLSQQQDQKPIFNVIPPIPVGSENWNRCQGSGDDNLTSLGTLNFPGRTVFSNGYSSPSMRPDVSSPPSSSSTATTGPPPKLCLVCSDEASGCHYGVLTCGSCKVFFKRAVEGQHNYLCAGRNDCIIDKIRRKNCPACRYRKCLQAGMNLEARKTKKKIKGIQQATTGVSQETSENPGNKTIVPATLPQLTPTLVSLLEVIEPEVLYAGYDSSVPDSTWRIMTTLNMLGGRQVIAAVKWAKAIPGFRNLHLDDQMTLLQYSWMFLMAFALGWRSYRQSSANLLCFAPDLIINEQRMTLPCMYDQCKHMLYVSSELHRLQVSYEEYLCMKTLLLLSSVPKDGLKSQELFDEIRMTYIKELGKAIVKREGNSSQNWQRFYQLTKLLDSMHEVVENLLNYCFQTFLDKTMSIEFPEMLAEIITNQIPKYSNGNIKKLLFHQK
Outline: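 Measures GR pathway activation through a GRE-beta-lactamase reporter stably integrated in HeLa cells, with 18 h compound treatment at 37 C and fluorescence detection using a FRET substrate.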

[10] = target: Glucocorticoid receptor (Homo sapiens) (UniProt P04150); assay: qHTS assay to identify small molecule antagonists of the glucocorticoid receptor (GR) signaling pathway (AID 720692; active = well fitted inhibition curve with a large enough effect in the signal ratio in the repeat runs, not every such curve was filed as active; the % refers to the signal ratio; also: potency is read from the fitted curve at half-maximal effect)
Outline: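 Tox21 10K library screened in concentration-response for blockade of dexamethasone (5 nM final)-induced GRE-bla reporter activity in HeLa cells; 18 h treatment, fluorescence read.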
Tags tell the direction and shape of the fitted curve or compound fluorescence and quenching.

SMILES	outcome [1]	Potency [2]	outcome [3]	outcome [4]	outcome [5]	Potency [6]	outcome [7]	Potency [8]	Potency [9]	fluorescence, % of fluorescein [1]	fluorescence, % of fluorescent control [2]	activity change [3]	fluorescence, % of fluorescent control [4]	fluorescence, % of Rose Bengal [5]	fluorescence, % of fluorescent control [6]	fluorescence, % of fluorescein control [7]	fluorescence, % of fluorescent control [8]	Potency [10]
BrC(Br)C(Br)(Br)Br	inactive	inactive	inactive	inactive	inactive	inactive	inactive	inactive	inactive	–	–	–	–	–	–	–	–	–
COc1ccc(N)cc1N	inactive	inactive	inactive	inactive	inactive	inactive	inactive	inactive	inactive	–	–	–	–	–	–	–	–	–
ClC(Cl)=C(Cl)Cl	inactive	inactive	inactive	inactive	inactive	inactive	inactive	inactive	–	–	–	–	–	–	–	–	–	–
Clc1ccc(COC(Cn2ccnc2)c2ccc(Cl)cc2Cl)cc1 (centres undefined)	inactive	inactive	inactive	inactive	inactive	inactive	inactive	inactive	–	–	–	–	–	–	–	–	–	–
CC1(C)CC/C(=C/c2ccc(Cl)cc2)C1(O)Cn1cncn1 (centres undefined)	inactive	inactive	inactive	inactive	inactive	inactive	inactive	inactive	inactive	–	–	–	–	–	–	–	–	–
CN(C)C(=S)[S-].CN(C)C(=S)[S-].[Cu+2]	–	–	–	–	–	–	–	–	–	-0.0159% [at 18.6 µM]	-0.0097% [at 18.6 µM]	0.0031% [at 18.6 µM]	0.0139% [at 18.6 µM]	0.0949% [at 18.6 µM]	-0.0974% [at 18.6 µM]	0.0404% [at 18.6 µM]	0.125% [at 18.6 µM]	–
Oc1ccc(C(c2ccc(O)cc2)(C(F)(F)F)C(F)(F)F)cc1	inactive	inactive	inactive	inactive	inactive	inactive	inactive	inactive	–	–	–	–	–	–	–	–	–	–
CC(=O)Nc1ccc2c(c1)Cc1ccccc1-2	inactive	inactive	inactive	inactive	inactive	inactive	inactive	inactive	–	–	–	–	–	–	–	–	–	–
BrC(Br)Br	inactive	inactive	inactive	inactive	inactive	inactive	inactive	inactive	–	–	–	–	–	–	–	–	–	–
Cc1cc(C)c(C2=C(OC(=O)CC(C)(C)C)C3(CCCC3)OC2=O)c(C)c1	inactive	inactive	inactive	inactive	inactive	inactive	inactive	inactive	inactive	–	–	–	–	–	–	–	–	–
CC(=O)/C=C/c1ccc2c(c1)OCO2	inactive	inactive	inactive	inactive	inactive	inactive	inactive	inactive	inactive	–	–	–	–	–	–	–	–	–
O=[N+]([O-])c1c2ccccc2cc2ccccc12	inactive	inactive	inactive	inactive	inactive	inactive	inactive	inactive	inactive	–	–	–	–	–	–	–	–	–
CCCCN(CCCC)C(=S)[S-].CCCCN(CCCC)C(=S)[S-].[Zn+2]	inactive	inactive	inactive	inactive	inactive	inactive	inactive	inactive	–	–	–	–	–	–	–	–	–	–
OC(c1ccc(Cl)cc1)(c1ccc(Cl)cc1)C(Cl)(Cl)Cl	inactive	inactive	inactive	inactive	inactive	inactive	inactive	inactive	–	–	–	–	–	–	–	–	–	–
O=C(O)COc1nc(Cl)c(Cl)cc1Cl	inactive	inactive	inactive	inactive	inactive	inactive	inactive	inactive	inactive	–	–	–	–	–	–	–	–	–
Oc1ccc(C2(c3ccc(O)cc3)c3ccccc3-c3ccccc32)cc1	inactive	inactive	inactive	inactive	inactive	inactive	inactive	inactive	–	–	–	–	–	–	–	–	–	–
Cc1cc(C)cc(OP(=O)(Oc2cc(C)cc(C)c2)Oc2cc(C)cc(C)c2)c1	inactive	inactive	inactive	inactive	inactive	inactive	inactive	inactive	inactive	–	–	–	–	–	–	–	–	–
CCOCn1c(-c2ccc(Cl)cc2)c(C#N)c(Br)c1C(F)(F)F	inactive	inactive	inactive	inactive	inactive	inactive	inactive	inactive	inactive	–	–	–	–	–	–	–	–	–
CCOCCOC(C)=O	inactive	inactive	inactive	inactive	inactive	inactive	inactive	inactive	inactive	–	–	–	–	–	–	–	–	–
N#CCCC(Br)(C#N)CBr (centres undefined)	inactive	inactive	inactive	inactive	inactive	inactive	inactive	inactive	inactive	–	–	–	–	–	–	–	–	–
CC(=O)c1cc(C(C)(C)C)cc2c1CCC2(C)C	inactive	inactive	inactive	inactive	inactive	inactive	inactive	inactive	inactive	–	–	–	–	–	–	–	–	–
Cc1cc(C(F)(C(F)(F)F)C(F)(F)F)ccc1NC(=O)c1cccc(I)c1C(=O)NC(C)(C)CS(C)(=O)=O	inactive	inactive	inactive	inactive	inactive	inactive	inactive	inactive	inactive	–	–	–	–	–	–	–	–	–
CCOC(=O)CC(=O)CCl	inactive	inactive	inactive	inactive	inactive	inactive	inactive	inactive	–	–	–	–	–	–	–	–	–	–

SMILES	outcome [1]	Potency [2]	outcome [3]	outcome [4]	outcome [5]	Potency [6]	outcome [7]	Potency [8]	Potency [9]	fluorescence, % of fluorescein [1]	fluorescence, % of fluorescent control [2]	activity change [3]	fluorescence, % of fluorescent control [4]	fluorescence, % of Rose Bengal [5]	fluorescence, % of fluorescent control [6]	fluorescence, % of fluorescein control [7]	fluorescence, % of fluorescent control [8]	Potency [10]
O=c1ssc(Cl)c1Cl	inactive	inactive	inactive	inactive	inactive	inactive	inactive	inactive	–	–	–	–	–	–	–	–	–	43.6 µM (active)
CN(C)CCc1c[nH]c2cccc(O)c12	inactive	inactive	inactive	inactive	inactive	inactive	inactive	inactive	–	–	–	–	–	–	–	–	–	inactive
Oc1ccc2ccc3cccc4ccc1c2c34	inactive	44.7 µM (active)	inactive	inactive	inactive	39.8 µM [fluorescent] (active)	inactive	35.5 µM [fluorescent] (active)	inactive	–	–	–	–	–	–	–	–	–
CCOP(=O)(NC(C)C)Oc1ccc(SC)c(C)c1 (centres undefined)	inactive	inactive	inactive	inactive	inactive	inactive	inactive	inactive	inactive	–	–	–	–	–	–	–	–	–
O=C(O)C1C2CCC(O2)C1C(=O)O (centres undefined)	inactive	inactive	inactive	inactive	inactive	inactive	inactive	inactive	inactive	–	–	–	–	–	–	–	–	inactive
C[C@]12CC[C@@H]3c4ccc(OC(=O)N(CCCl)CCCl)cc4CC[C@H]3[C@@H]1CC[C@@H]2O	inactive	inactive	inactive	inactive	inactive	inactive	inactive	inactive	–	–	–	–	–	–	–	–	–	inactive
Clc1ccc(CCC(Cn2ccnc2)Sc2c(Cl)cccc2Cl)cc1 (centres undefined)	–	–	–	–	–	–	–	–	–	0.0661% [at 18.6 µM]	0.052% [at 18.6 µM]	-0.055% [at 18.6 µM]	-0.0573% [at 18.6 µM]	0.657% [at 18.6 µM]	0.0259% [at 18.6 µM]	0.0716% [at 18.6 µM]	-0.0565% [at 18.6 µM]	inactive
CCOP(=S)(OCC)OC(Cl)C(Cl)(Cl)Cl (centres undefined)	inactive	inactive	inactive	inactive	inactive	inactive	inactive	inactive	inactive	–	–	–	–	–	–	–	–	inactive
Clc1ccc(C(c2ccc(Cl)cc2)C(Cl)(Cl)Cl)cc1	inactive	inactive	inactive	inactive	inactive	inactive	inactive	inactive	–	–	–	–	–	–	–	–	–	43.6 µM (active)
CC(C)CC(C)N (centres undefined)	inactive	inactive	inactive	inactive	inactive	inactive	inactive	inactive	inactive	–	–	–	–	–	–	–	–	inactive
CN(C)[C@@H]1C(=O)C(C(N)=O)=C(O)[C@@]2(O)C(=O)C3=C(O)c4c(O)ccc(Cl)c4[C@@](C)(O)[C@H]3C[C@@H]12	inactive	inactive	inactive	inactive	inactive	inactive	inactive	inactive	inactive	–	–	–	–	–	–	–	–	inactive
CC1CCC(C(C)C)C(OC(=O)c2ccccc2N)C1 (centres undefined)	inactive	inactive	inactive	inactive	inactive	inactive	inactive	inactive	–	–	–	–	–	–	–	–	–	inactive
C[C@@H]1O[C@@H](O[C@@H]2C=C3CC[C@@H]4[C@H](CC[C@]5(C)[C@@H](c6ccc(=O)oc6)CC[C@]45O)[C@@]3(C)CC2)[C@H](O)[C@H](O)[C@H]1O	–	–	–	–	–	–	–	–	–	0.0243% [at 18.6 µM]	0.328% [at 18.6 µM]	0.0268% [at 18.6 µM]	-0.024% [at 18.6 µM]	-0.272% [at 18.6 µM]	0.14% [at 18.6 µM]	-0.0466% [at 18.6 µM]	0.187% [at 18.6 µM]	0.0574 µM (active)
S=C(SSC(=S)N1CCCCC1)N1CCCCC1	inactive	inactive	inactive	inactive	inactive	inactive	inactive	inactive	–	–	–	–	–	–	–	–	–	inactive
CCCCCCCCCCCCBr	inactive	inactive	inactive	inactive	inactive	inactive	inactive	inactive	inactive	–	–	–	–	–	–	–	–	inactive
Oc1c(Br)c(Br)c(Br)c(Br)c1Br	inactive	inactive	inactive	inactive	inactive	inactive	inactive	inactive	inactive	–	–	–	–	–	–	–	–	13.9 µM (active)
O=C1c2ccccc2C(=O)C1C(=O)C(c1ccccc1)c1ccc(Cl)cc1 (centres undefined)	inactive	inactive	inactive	inactive	inactive	inactive	inactive	inactive	inactive	–	–	–	–	–	–	–	–	12.3 µM (active)
ClC1=C(Cl)[C@]2(Cl)[C@H]3[C@H]([C@H]4C=C[C@H]3C4)[C@@]1(Cl)C2(Cl)Cl	inactive	inactive	inactive	inactive	inactive	inactive	inactive	inactive	inactive	–	–	–	–	–	–	–	–	49 µM (active)
O=C(O)c1cc[c]([Hg][Cl])cc1	inactive	inactive	inactive	inactive	inactive	inactive	inactive	inactive	–	–	–	–	–	–	–	–	–	inactive
CC(C)N1C(=O)N(c2ccccc2)CSC1=NC(C)(C)C	inactive	inactive	inactive	inactive	inactive	inactive	inactive	inactive	inactive	–	–	–	–	–	–	–	–	–
COc1ccc(/C(=C/C(=O)N2CCOCC2)c2ccc(Cl)cc2)cc1OC	inactive	inactive	inactive	inactive	inactive	inactive	inactive	inactive	inactive	–	–	–	–	–	–	–	–	inactive
CCCN(CC)CC1COC2(CCC(C(C)(C)C)CC2)O1 (centres undefined)	inactive	inactive	inactive	inactive	inactive	inactive	inactive	inactive	inactive	–	–	–	–	–	–	–	–	inactive
CC(C)CCCCCCCOP(=O)(Oc1ccccc1)Oc1ccccc1	inactive	inactive	inactive	inactive	inactive	inactive	inactive	inactive	–	–	–	–	–	–	–	–	–	inactive

Reference: PubChem BioAssay (Tox21)
